The nature of experiment [1]: qHTS assay to identify small molecule antagonists of the vitamin D receptor (VDR) signaling pathway - cell viability counter screen (AID 743225). Further: on the % scale 0 is the no-effect control and ±100 the full control effect; nearly all actives have a fitted effect of over 50% in size. In outline: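 Cytotoxicity counter screen read by CellTiter-Glo luminescence (30 min, room temperature) in the same wells as the VDR-bla antagonist readout. HEK 293T VDR-UAS-bla cells had 16 h at 37C with compound and 3 nM (final) 1-alpha,25-dihydroxyvitamin D3, then 2 h with FRET substrate.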

The nature of experiment [2]: qHTS assay to identify small molecule agonists of the NFkB signaling pathway (AID 1159509; active means well fitted curve in the direction sought with a large enough effect in the signal ratio in the repeat runs, not every such curve was filed as active; the % refers to the signal ratio; further: series mostly up to about 61 µM; on the % scale 0 is the no-effect control and ±100 the full control effect). An outline of the steps:
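Pathway activation was measured in ME-180 cells stably expressing beta-lactamase under NF-kB response element control. Substrate cleavage was read as the 460/530 nm emission shift after 5 hr compound incubation.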

Experiment [3] is described as follows: qHTS assay to identify small molecule agonists of the NFkB signaling pathway - cell viability counter screen (AID 1159515; calls by dose curve; further: series mostly up to about 61 µM; on the % scale 0 is the no-effect control and ±100 the full control effect; nearly all actives have a fitted effect of over 55% in size). In outline: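 Read by CellTiter-Glo luminescence (30 min, room temperature) in the wells also used for the beta-lactamase FRET read. ME-180 NFkB-bla cells at 2,000 per well were plated overnight, then exposed to compound for 5 hr at 37 C.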
In general terms: Quantitative high-throughput screening tests each substance at several concentrations.

Experiment [4] is described as follows: qHTS assay to identify small molecule agonists of the endoplasmic reticulum stress response signaling pathway (AID 1159516; active means well fitted activation curve with a large enough effect in the signal ratio in the repeat runs, not every such curve was filed as active; the % refers to the signal ratio; further: on the % scale 0 is the no-effect control and ±100 the full control effect). In outline:
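Ratiometric FRET readout (405 nm excitation; 460 and 530 nm emission) of a beta-lactamase gene driven by the ER stress response element, after 2 hr substrate loading. HeLa ESRE-bla cells were seeded overnight and treated with compounds for only 5 hr at 37 C.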

Experiment [5] can be described thus: qHTS assay to identify small molecule antagonists of the retinoid-related orphan receptor gamma (ROR-gamma) signaling pathway - cell viability counter screen (AID 1159520). Further: on the % scale 0 is the no-effect control and ±100 the full control effect; nearly all actives have a fitted effect of over 50% in size. An outline of the steps:
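Cytotoxicity was read from cellular ATP (CellTiter-Glo luminescence) after 16 hr at 37 C with 1 uM doxycycline induction. The inducer was added 2 hr after compound transfer to Tet-on ROR gamma CHO cells.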

Experiment [6] concerns the target Nuclear receptor ROR-gamma (Homo sapiens) (UniProt P51449). Nature of the experiment: qHTS assay to identify small molecule antagonists of the retinoid-related orphan receptor gamma (ROR-gamma) signaling pathway (AID 1159521; further: top concentration of the series differs between compounds; on the % scale 0 is the no-effect control and ±100 the full control effect; nearly all actives have a fitted effect of over 50% in size). An outline of the steps:
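Antagonist read-out: drop in luminescence (ONE-Glo) from an RORE-LUC reporter in CHO cells with doxycycline-inducible ROR-gamma; 2 hr compound pretreatment, 1 uM doxycycline, 16 hr incubation at 37 C.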

Experiment [7] in a line: qHTS assay to identify small molecule agonists of the AP-1 signaling pathway - cell viability counter screen (AID 1159525; calls by dose curve; further: nearly all actives have a fitted effect of over 55% in size). In outline:
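Intracellular ATP by Cell Titer Glo luminescence (30 min, RT) in the same ME-180 AP-1-bla wells after the 5 h compound exposure at 37 °C. Normalised to tetra n-octyl ammonium bromide and DMSO controls.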

Experiment [8] can be described thus: qHTS assay to identify small molecule agonists of the AP-1 signaling pathway (AID 1159526; calls by dose curve; further: on the % scale 0 is the no-effect control and ±100 the full control effect).
In experiment [9] the target is Retinoic acid receptor RXR-alpha (Homo sapiens) (UniProt P19793). Put plainly: qHTS assay to identify small molecule agonists of the RXR signaling pathway (AID 1159527; calls by dose curve; further: nearly all actives have a fitted effect of over 35% in size; further: potency means the concentration at half of the fitted maximal effect). An outline of the steps: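 Agonist-mode beta-lactamase reporter assay: HEK 293T RXR-alpha-UAS-bla cells treated 16 hr at 37 C with compounds, 9-cis retinoic acid as positive control. LiveBLAzer FRET substrate, 405 nm excitation, 460/530 nm emission.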
Retinoic acid receptor RXR-alpha (Homo sapiens), sequence (P19793 whole entry, looked up): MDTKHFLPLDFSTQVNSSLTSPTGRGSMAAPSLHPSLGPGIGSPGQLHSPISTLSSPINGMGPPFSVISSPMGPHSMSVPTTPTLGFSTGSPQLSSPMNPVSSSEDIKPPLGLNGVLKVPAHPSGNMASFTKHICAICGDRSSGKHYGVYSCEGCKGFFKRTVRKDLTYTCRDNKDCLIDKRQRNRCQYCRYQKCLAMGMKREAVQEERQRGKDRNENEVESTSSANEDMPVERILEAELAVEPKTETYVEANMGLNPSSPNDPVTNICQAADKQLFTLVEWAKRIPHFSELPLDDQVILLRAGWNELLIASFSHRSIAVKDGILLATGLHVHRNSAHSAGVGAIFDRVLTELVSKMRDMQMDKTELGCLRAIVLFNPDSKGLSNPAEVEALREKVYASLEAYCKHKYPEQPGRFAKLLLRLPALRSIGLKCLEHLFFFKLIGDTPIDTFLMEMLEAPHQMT

The nature of experiment [10]: qHTS assay to identify small molecule agonists of the RXR signaling pathway - cell viability counter screen (AID 1159529). Further: series mostly up to about 77 µM; on the % scale 0 is the no-effect control and ±100 the full control effect; nearly all actives have a fitted effect of over 50% in size. An outline of the steps: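 CellTiter-Glo luminescence gave viability in the wells also read for beta-lactamase. Cells (RXR-alpha-UAS-bla HEK 293T, 2% charcoal-stripped FBS medium) had 5 hr plating, then 16 hr compound exposure at 37 C; tetraoctyl ammonium bromide served as positive control.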

Experiment [11] can be described thus: qHTS assay to identify small molecule antagonists of the retinoid acid receptor (RAR) signaling pathway - cell viability counter screen (AID 1159551). Further: on the % scale 0 is the no-effect control and ±100 the full control effect; nearly all actives have a fitted effect of over 35% in size. An outline of the steps: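 Cytotoxicity counter screen: ATP content quantified by CellTiter-Glo luminescence in C3RL4 cells treated 6 hr at 37 C with compound and retinol (1 uM final). Cells plated at 1,000/well and cultured overnight before dosing.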

Experiment [12] in a line: qHTS assay to identify small molecule antagonists of the retinoic acid receptor (RAR) signaling pathway (AID 1159552). In outline: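 Luminescent RARE reporter read-out in C3RL4 cells: 6 hr co-treatment at 37 C of test compounds with retinol at 1 uM final. Cells plated overnight beforehand; luciferase reagent incubated 30 min at room temperature before reading.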
Experiment [13] is described as follows: qHTS assay to identify small molecule agonists of the retinoic acid receptor (RAR) signaling pathway (AID 1159553). Further: on the % scale 0 is the no-effect control and ±100 the full control effect. An outline of the steps: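 Luminescence was measured 30 min after luciferase reagent addition at room temperature. Before that, C3RL4 reporter cells (1,000 per well, plated overnight) were treated with compound for 6 hr at 37 C and 5% CO2.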

Experiment [14] can be described thus: qHTS assay to identify small molecule antagonists of the estrogen related receptor (ERR) signaling pathway from Tox21 library - cell viability counter screen (AID 1224834). Further: on the % scale 0 is the no-effect control and ±100 the full control effect; nearly all actives have a fitted effect of over 30% in size. In outline:
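CellTiter-Fluor fluorescence, read after 30 min at 37 C, measures viability of ERR cells. Cells plated at 2,000/well and incubated 6 h before pin-tool compound addition, then exposed 17.5 hours at 37 C.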

The target in experiment [15] is Luciferin 4-monooxygenase (Photinus pyralis) (UniProt P08659). Nature of the experiment: qHTS assay to identify small molecule inhibitors of firefly luciferase (AID 1224835). Further: series mostly up to about 120 µM; on the % scale 0 is the no-effect control and ±100 the full control effect; nearly all actives have a fitted effect of over 25% in size. In outline:
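Inhibition of purified Photinus luciferase is measured by luminescence. Substrate levels (D-luciferin, ATP) sit at their KM values. Each compound is tested in a concentration series.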

Experiment [16] is described as follows: qHTS assay to identify small molecule agonists of the constitutive androstane receptor (CAR) signaling pathway - cell viability counter screen (AID 1224836). Further: series mostly up to about 92 µM; on the % scale 0 is the no-effect control and ±100 the full control effect; nearly all actives have a fitted effect of over 45% in size. An outline of the steps:
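Cell viability multiplexed with the CAR agonist screen: CellTiter-Fluor fluorescence after 23 hr at 37 C. HepG2-CYP2B6-hCAR cells got compounds at 15 concentrations with PK11195 at 0.75 uM final.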

Experiment [17] is described as follows: qHTS assay to identify small molecule antagonists of the constitutive androstane receptor (CAR) signaling pathway - cell viability counter screen (AID 1224837). Further: series mostly up to about 92 µM; on the % scale 0 is the no-effect control and ±100 the full control effect; nearly all actives have a fitted effect of over 45% in size. In outline:
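Cytotoxicity counter-screen: CellTiter-Fluor fluorescence after 23 h compound exposure (15-point qHTS) in double-stable HepG2-CYP2B6-hCAR cells, with 50 nM CITCO added.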

Experiment [18] deals with Nuclear receptor subfamily 1 group I member 3 (Homo sapiens) (UniProt Q14994). Put plainly: qHTS assay to identify small molecule antagonists of the constitutive androstane receptor (CAR) signaling pathway (AID 1224838).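 Further: HepG2 cells stably expressing hCAR with CYP2B6 luciferase reporter stimulated by CITCO; on the % scale 0 is the no-effect control and ±100 the full control effect; nearly all actives have a fitted effect of over 40% in size.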 In outline: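 Antagonism measured as luciferase signal (ONE-Glo, 30 min, room temperature) in CAR-stimulated cells: HepG2-CYP2B6-hCAR double-stable line exposed 24 hr at 37 C to compound in a 15-point series plus 50 nM CITCO.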
Nuclear receptor subfamily 1 group I member 3 (Homo sapiens), sequence (Q14994 whole entry, looked up): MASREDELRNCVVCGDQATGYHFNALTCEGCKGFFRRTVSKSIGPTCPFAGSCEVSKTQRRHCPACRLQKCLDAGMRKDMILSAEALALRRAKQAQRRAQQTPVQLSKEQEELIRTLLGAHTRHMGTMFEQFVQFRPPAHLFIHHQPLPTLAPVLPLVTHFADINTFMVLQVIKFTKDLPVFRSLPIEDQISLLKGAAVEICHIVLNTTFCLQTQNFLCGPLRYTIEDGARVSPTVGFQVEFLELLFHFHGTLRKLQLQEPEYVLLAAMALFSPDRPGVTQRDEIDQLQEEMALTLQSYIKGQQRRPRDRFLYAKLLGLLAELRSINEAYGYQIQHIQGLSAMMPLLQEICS

Experiment [19] shares this target. Nature of the experiment: qHTS assay to identify small molecule agonists of the constitutive androstane receptor (CAR) signaling pathway (AID 1224839).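 Further: HepG2 cells stably carrying human CAR and a CYP2B6 luciferase reporter; series mostly up to about 92 µM; on the % scale 0 is the no-effect control and ±100 the full control effect; nearly all actives have a fitted effect of over 15% in size.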 An outline of the steps: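 Luminescent ONE-Glo read-out after 24 hr, 37 C exposure of double-stable HepG2-CYP2B6-hCAR reporter cells to a 15-point compound series, in the presence of 0.75 uM PK11195 (final).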

Here are results for 6 compounds from PubChem BioAssay (Tox21).

Records with an inconclusive call do not appear. A number with no mark means an inactive call. Activity calls are given as the source filed them. Unless noted, the call rests on the fitted dose curve; in most records, active means well fitted curve in the direction sought with a large enough effect in the repeat runs; inconclusive means weak or mixed curves; inactive means no such curve, though single readings can be large; an effect the other way counts as inactive or inconclusive.

Luciferin 4-monooxygenase (Photinus pyralis), sequence (P08659 whole entry, looked up): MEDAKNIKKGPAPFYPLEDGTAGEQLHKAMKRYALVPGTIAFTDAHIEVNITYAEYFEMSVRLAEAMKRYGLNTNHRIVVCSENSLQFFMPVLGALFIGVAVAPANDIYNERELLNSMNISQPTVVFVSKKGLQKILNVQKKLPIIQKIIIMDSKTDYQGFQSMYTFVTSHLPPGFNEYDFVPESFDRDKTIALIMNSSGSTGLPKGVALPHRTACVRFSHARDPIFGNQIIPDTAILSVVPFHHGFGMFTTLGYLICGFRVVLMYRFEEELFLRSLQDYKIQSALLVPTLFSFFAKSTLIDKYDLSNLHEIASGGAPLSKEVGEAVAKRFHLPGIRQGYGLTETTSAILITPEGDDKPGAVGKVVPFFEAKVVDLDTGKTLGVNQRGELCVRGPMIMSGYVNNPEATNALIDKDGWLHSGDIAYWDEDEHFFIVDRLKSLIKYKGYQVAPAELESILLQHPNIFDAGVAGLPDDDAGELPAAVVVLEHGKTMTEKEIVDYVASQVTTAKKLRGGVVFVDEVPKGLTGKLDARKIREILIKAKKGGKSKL

Take `CC(C)[C@H]1CC[C@H](C)C[C@@H]1O`: the compound was classed as inactive in experiment [1], in experiment [2], in [3], in experiment [4], in experiment [5] and in experiment [6]. Also, the result in experiment [7], in experiment [8], in experiment [10], in [11], in experiment [12] and in experiment [14] was inactive. Moreover, the call in [16] and in [17] was inactive. Further, the Potency result in [9], in experiment [13], in [15], in experiment [18] and in experiment [19] was “inactive” each time.

With `[O]=[Mo](=[O])=[O]`, the call in experiment [1], in experiment [2], in experiment [3] and in [4] was inactive. Besides, the activity, negative = cytotoxicity in experiment [5] is 11.6% [at 19 µM]. Also, the activity change, negative = inhibition in experiment [6] was 4.36% [at 19 µM]; in experiment [15] it was 0.269% [at 23.6 µM]. Besides, the viability change, negative = cytotoxic was -2.83% [at 15.8 µM] in experiment [7], 3.34% [at 19 µM] in [14] and -3.23% [at 19 µM] in experiment [16]. Also, the activation was -20.6% [at 15.8 µM] in experiment [8], 0.58% [at 15.8 µM] in experiment [9] and -3.75% [at 19 µM] in experiment [19]. Moreover, the activity change, negative = cytotoxicity is -1.21% [at 15.8 µM] in experiment [10], 3.04% [at 19 µM] in experiment [11] and -0.0508% [at 19 µM] in [17]. The figures for the activity, negative = inhibition in experiment [12] and in [18] were 8.42% [at 19 µM] and -9.59% [at 19 µM], respectively. In experiment [13], the Potency entry is “inactive”.

For `Cc1c(NC(=O)c2cccnc2)c(=O)n(-c2ccccc2)n1C`, the compound was classed as inactive in experiment [1], in experiment [2], in [3], in [4], in [5] and in [6]. Also, the call in experiment [7], in experiment [8], in [10], in experiment [11], in experiment [12] and in [14] was inactive. Moreover, the result in [16] and in [17] was inactive. Besides, the Potency entry in [9], in experiment [13], in experiment [15] and in experiment [18] was “inactive” throughout.

As to `OC[C@@H](O)C(O)[C@@H](O)CO` (some centres undefined), the compound was classed as inactive in [2], in [3], in experiment [4], in experiment [5], in [6] and in [7]. The compound was classed as inactive in experiment [8], in experiment [10], in [11], in [12], in experiment [14] and in experiment [17]. Besides, the Potency in [9] is 1570 nM (active). The Potency entry in experiment [13], in experiment [15], in [18] and in experiment [19] was “inactive” throughout.

`CC(C)C[C@@H]1[C@H](c2ccccc2)OC(=O)N1CCCN1CCCCCC1`: the result in experiment [1], in [2], in [3], in experiment [4], in experiment [5] and in experiment [6] was inactive. For the same compound, the call in experiment [7], in experiment [8], in [10], in experiment [11], in experiment [12] and in experiment [14] was inactive. Further, the outcome in experiment [16] and in experiment [17] was inactive. In addition, the Potency result in [9], in experiment [13], in [15], in experiment [18] and in [19] was “inactive” each time.

For `COS(=O)(=O)O`, the call in [2], in experiment [3], in [4], in [5], in experiment [6] and in experiment [8] was inactive. The call in experiment [10], in [11], in experiment [12], in [14], in experiment [16] and in experiment [17] was inactive. In addition, the Potency entry in experiment [9], in experiment [13], in experiment [15], in [18] and in experiment [19] was “inactive” in each case.
